A selection: hits, their analogues and other compounds. The true share with any hit is near 3.4%.
NF-kB neuron act = NF-kB expression increase, human neuronal cells. NF-kB reporter expression; hits give high values. fold change at 12.5 µM. 190,000 tested, 1.6% active; in the data active means fold change above about 3.3
ssDAF12 agonist = activates DAF-12 receptor from parasite S. stercoralis; AID 652126; activation, % at 6.8 µM; HEK293 ssDAF-12/GRIP1 lit1-tk-luc reporter, luminescence; % of 3 µM dafachronic acid response; 370,000 tested, 1% active;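 active means activation above the mean over all tested compounds plus 3 SD, cut at about 0.9% in these data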;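 further: 0% = DMSO-only wells and 100% = 3 µM delta7-dafachronic acid wells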
APP 5'UTR act = activates APP 5'UTR luciferase reporter | SH-SY5Y APP 5'UTR luciferase reporter, luminescence; zero percent = DMSO vehicle wells | activation, % at 2 µM | 190,000 tested, 1% active | AID 1276;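 active means activation above a set limit, based on mean plus 3 SD of controls, cut at about 140% in these data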
hcDAF-12 act = activates DAF-12 receptor from parasite H. contortus; HEK293 hcDAF-12 lit1-tk-luc reporter, luminescence; 0% DMSO, 100% Δ7-dafachronic acid; activation, % at 6.8 µM; AID 652067; 370,000 tested, 1.4% active;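 active means activation above the mean of all tested compounds plus 3 SD, cut at about 5.5% in these data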;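 further: 100% = response to 3 µM Δ7-dafachronic acid high control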
hgDAF-12 ag = hgDAF-12 agonism, primary luciferase screen | AID 687014 | HEK293 GAL4-hgDAF12 UAS-luciferase reporter, agonist luminescence; normalized to butyrate control | 370,000 tested, 1.8% active | activation, % at 6.8 µM;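 active means activation above a cutoff set at the mean of all screened compounds plus 3 SD, cut at about 10% in these data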;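 further: 0% = DMSO wells and 100% = sodium butyrate wells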
hgDAF12 conf = confirmation of H. glycines DAF-12 agonists; shares compounds with hgDAF-12 ag; HEK293 GAL4-hgDAF12 luciferase reporter, agonist mode; percent of butyrate response; activation, % at 6.8 µM; 3,300 tested, 80% active; AID 743050;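 active means mean activation over triplicate wells above the hit cutoff derived from the earlier primary screen, cut at about 11% in these data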;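 further: 0% = DMSO low control and 100% = 2 mM sodium butyrate high control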
LXR ag 2 = counter-screen for DAF-12 agonists: agonists of human LXR-beta | activation, % at 6.8 µM | HEK293 Gal4-LXR luciferase reporter, 24 h | shares compounds with hgDAF-12 ag | AID 743051 | 3,300 tested, under 10 active;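 active means mean activation of the triplicate above a set limit carried over from the primary screen, none filed active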
Target sequence (P55055 whole entry, looked up, the tested form may be a part): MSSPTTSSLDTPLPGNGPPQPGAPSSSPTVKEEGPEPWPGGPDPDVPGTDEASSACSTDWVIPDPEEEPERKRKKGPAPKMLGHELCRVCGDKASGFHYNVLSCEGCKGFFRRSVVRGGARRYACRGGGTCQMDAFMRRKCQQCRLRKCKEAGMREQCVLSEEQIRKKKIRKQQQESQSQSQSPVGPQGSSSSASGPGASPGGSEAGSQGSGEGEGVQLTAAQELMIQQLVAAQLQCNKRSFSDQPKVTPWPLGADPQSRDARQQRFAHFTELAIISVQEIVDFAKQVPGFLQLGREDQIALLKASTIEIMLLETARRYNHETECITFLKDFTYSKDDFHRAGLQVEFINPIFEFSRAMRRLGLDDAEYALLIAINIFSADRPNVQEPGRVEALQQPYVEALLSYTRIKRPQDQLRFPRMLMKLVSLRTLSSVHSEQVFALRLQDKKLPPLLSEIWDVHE
The depositor's hits bear a star.

Results for CCn1c(COc2ccccc2)nnc1SCC(=O)Nc1ccc(S(=O)(=O)Nc2cc(C)nc(C)n2)cc1 ?
ssDAF12 agonist: -1; hcDAF-12 act: -2; hgDAF-12 ag: 3

What do the screens show for `Cc1ccc(NC(=O)Cn2ncn3c(cc4ccccc43)c2=O)cc1F`?
ssDAF12 agonist: 0; hcDAF-12 act: 1; hgDAF-12 ag: 3

How did CC(O)CNC(=O)C1CCN(Cc2ccc(OCc3ccccc3)cc2)CC1 (configuration not stated) do in these assays?
NF-kB neuron act: 1.7; ssDAF12 agonist: -1; APP 5'UTR act: 19; hcDAF-12 act: 0; hgDAF-12 ag: 7

Results for CC(=O)Nc1cccc(-c2cnc(NC(C)=O)cn2)c1 ?
ssDAF12 agonist: -1; hcDAF-12 act: 2; hgDAF-12 ag: 5

Results for COc1cc(SC)ccc1C(=O)NCCOc1ccc(F)cc1 ?
NF-kB neuron act: 3.2; ssDAF12 agonist: -1; APP 5'UTR act: 53; hcDAF-12 act: 4; hgDAF-12 ag: 17*; hgDAF12 conf: 10; LXR ag 2: 0

How did CCOC(=O)c1ccc2nc(NC(C)=O)sc2c1 do in these assays?
NF-kB neuron act: 2.8; ssDAF12 agonist: -1; APP 5'UTR act: 80; hcDAF-12 act: 2; hgDAF-12 ag: 14*; hgDAF12 conf: 13*; LXR ag 2: 1

How did O=C(Nc1ccc2ncccc2c1)c1ccccc1Cl do in these assays?
NF-kB neuron act: 1.1; ssDAF12 agonist: -1; APP 5'UTR act: -24; hcDAF-12 act: 0; hgDAF-12 ag: 0

What do the screens show for `CC(=O)N1CCC(=NNC(=O)c2cccs2)CC1`?
NF-kB neuron act: 1.1; ssDAF12 agonist: 0; APP 5'UTR act: 117; hcDAF-12 act: 5; hgDAF-12 ag: 14*; hgDAF12 conf: 9; LXR ag 2: 0

Results for Cc1cccn2cc(-c3ccc(F)cc3)cc12 ?
NF-kB neuron act: 1.6; ssDAF12 agonist: -1; APP 5'UTR act: 19; hcDAF-12 act: 2; hgDAF-12 ag: 4

What do the screens show for `CN1CCN(/N=C/c2ccc(-c3ccccc3)cc2)CC1`?
NF-kB neuron act: 3.8*; ssDAF12 agonist: 0; APP 5'UTR act: 75; hcDAF-12 act: 2; hgDAF-12 ag: 14*; hgDAF12 conf: 12*; LXR ag 2: 1

Results for Cn1ncc2c(NCc3ccccc3)nc(NCCCO)nc21 ?
ssDAF12 agonist: -1; hcDAF-12 act: 1; hgDAF-12 ag: -1

What do the screens show for `CC(C)N1CCCCC(NC(=O)c2cccc(C(F)(F)F)c2)C1=O` (configuration not stated)?
ssDAF12 agonist: -1; hcDAF-12 act: 1; hgDAF-12 ag: -5

How did Cc1scc(C(=O)N/N=C/c2ccsc2)c1C do in these assays?
NF-kB neuron act: 4.6*; ssDAF12 agonist: 1.1*; APP 5'UTR act: 69; hcDAF-12 act: 2; hgDAF-12 ag: 18*; hgDAF12 conf: 17*; LXR ag 2: 0

Results for COC(=O)[C@]12C[C@H](CC(=O)N3CCN(C(=O)C4CC4)CC3)C(=O)N(Cc3ccco3)C1=C[C@H](C(C)(C)C)O[C@@H]2C ?
ssDAF12 agonist: -1; hcDAF-12 act: -2; hgDAF-12 ag: -3

Results for COc1ccc(O)c(C2=Nc3ccccc3N=C(c3ccccc3)C2)c1 ?
ssDAF12 agonist: 0; hcDAF-12 act: 3; hgDAF-12 ag: 14*; hgDAF12 conf: 0; LXR ag 2: 0

Results for COc1cccc(C(=O)Nc2nc3ccccc3s2)c1 ?
ssDAF12 agonist: 2.4*; hcDAF-12 act: 6.3*; hgDAF-12 ag: 17*; hgDAF12 conf: 20*; LXR ag 2: 1

What do the screens show for `CCN(CC)c1ccc(-c2nn3c(-c4ccccc4Cl)nnc3s2)cc1`?
ssDAF12 agonist: -2; hcDAF-12 act: -4; hgDAF-12 ag: -8
